KB-3-1 cytotox: qHTS assay for MDR1-selective chemotherapeutics: Primary screen using the parental adenocarcinoma cell KB-3-1; KB-3-1 viability, CellTiter-Glo ATP luminescence, 72 h; Potency, µM (titrated, usually from 46.1 µM), usual class: cytotoxic; actives 1.4% (n = 400,000); AID 1347075, 2019; further: nearly all actives have a fitted effect of over 60% in size
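Cytotoxicity measured as CellTiter-Glo luminescence after 72 h at 37 C. Compound titrations were pinned onto drug-naive KB-3-1 parental adenocarcinoma cells grown in DMEM with 10% FBS, and normalized data fitted to concentration-response curves.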
TDP1 cell noCPT: qHTS for Inhibitors of human tyrosyl-DNA phosphodiesterase 1 (TDP1): qHTS in cells in absence of CPT | DT40 Tdp1-/- hTDP1 cells, no CPT, ATP luminescence, 48 h | Potency, µM (doses to about 46.2 µM), for inactives: top-dose activity change, negative = growth inhibition, usual class: inhibitors | actives 15% (n = 420,000); further: nearly all actives have a fitted effect of over 55% in size
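Cells were dispensed at 400 per well, compounds added by pin tool, plates incubated ≥48 hr at 37 °C, then CellTiter-Glo added for 30 min at room temperature before luminescence reading. Line: DT40 Tdp1-/- complemented with hTDP1; camptothecin omitted.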
KB-V1 MDR tox: qHTS assay for MDR1-selective chemotherapeutics: Primary screen using the drug-selected MDR subline cells KB-V1; KB-V1 MDR cells viability, CellTiter-Glo, 72 h; Potency, µM (series often up to 46.1 µM), usual class: cytotoxic; actives 3.4% (n = 400,000); AID 1347076, 2019; further: nearly all actives have a fitted effect of over 60% in size
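KB-V1, DMEM (no phenol red) + 10% FBS; cpd pin-transferred, titration series; 72 h, 37 degrees C; CellTiter-Glo, luminescence. Data normalized, curve-fit.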
HT1080NT lethal: qHTS for induction of synthetic lethality in tumor cells producing 2HG: qHTS for the HT-1080-NT fibrosarcoma cell line; AID 686970, 2013; actives 1.6% (n = 360,000); Potency, µM (series often up to 46.1 µM), for the others: at the highest dose activity, negative = less viability, hits mostly cytotoxic; HT-1080-NT fibrosarcoma viability, CellTiter-Glo ATP luminescence, 48 h;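 further: NT is the 2HG producing partner of a matched IDH1 knockdown line; 0% = DMSO-treated cells and -100% = media-only wells without cells; nearly all actives have a fitted effect of over 55% in size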
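750 cells/well, RPMI + 5% FBS; 2 h settle, compound pin-transfer, 48 h at 37 degrees C. CellTiter-Glo 10 min RT, luminescence. Normalized to DMSO and media-only wells.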
TDP1 cell CPT: qHTS for Inhibitors of human tyrosyl-DNA phosphodiesterase 1 (TDP1): qHTS in cells in presence of CPT. chicken DT40 Tdp1-/-;hTDP1 cells + 20 nM CPT, ATP luminescence, 48 h. Potency, µM (series often up to 46.2 µM), without a hit: top-dose activity change, negative = growth inhibition, actives largely listed as inhibitors. actives 12% (n = 420,000). AID 686979, 2013; further: nearly all actives have a fitted effect of over 55% in size
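Cell growth measured by CellTiter-Glo luminescence after a minimum 48 h, 37 C compound exposure with 20 nM CPT in Tdp1-knockout DT40 cells stably expressing hTDP1, seeded 400/well; qHTS titration format.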
HT1080 IDH1KD tx: qHTS for induction of synthetic lethality in tumor cells producing 2HG: qHTS for the HT-1080-IDH1KD cell line | actives 2% (n = 360,000) | HT-1080 IDH1 knockdown viability, ATP luminescence, 48 h | Potency, µM (highest dose often 46.1 µM), for the others: at the highest dose activity, negative = toxicity, actives largely listed as cytotoxic;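 further: 0% = DMSO wells and -100% = cell-free medium wells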
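Luminescent ATP read-out (CellTiter-Glo, 10 min at room temperature) after 48 h compound exposure at 37 °C gave viability of IDH1-knockdown HT-1080 cells. Activity was normalised to DMSO and cell-free wells, then fitted as concentration-response curves.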
* = called active by the depositor; i = inactive; ? = inconclusive; . = no result given; ! = not active in a repeat; [ ] = dose if it differs, or a comment. Only some compounds are listed: those with a hit (about 19% of all), similar ones and a draw of the others. The call rests on the fitted dose curve; in most records, active means well fitted curve in the direction sought with a large enough effect; inconclusive means small, poorly fitted or top-dose-only effect, or another doubt; inactive means no such curve, though single readings can be large; an effect the other way counts as inactive or inconclusive. Unless noted, on the % scale 0 is the no-effect control and ±100 the full control effect; potency means the concentration at half of the fitted maximal effect.

SMILES	KB-3-1 cytotox	TDP1 cell noCPT	KB-V1 MDR tox	HT1080NT lethal	TDP1 cell CPT	HT1080 IDH1KD tx
Cc1nn2c(=O)cc(COc3ccc(/C=C(\C#N)C(=O)Nc4ccccc4)cc3Cl)nc2s1	i	21µM*	?	.	-10%	.
O=C(NCc1cccn1Cc1ccccc1)Nc1ccc(Br)cc1F	i	?	i	.	?	.
CNC(=O)c1ccsc1NC(=O)CS(=O)(=O)c1ccc(F)cc1	i	?	i	0%	?	8%
CCOC(=O)c1c2ccccc2[n+]([O-])n1[C@@H](C)C(N)=O	i	-7%	i	8%	21µM*	8%
CCOC(=O)C1=C(C)N(C[C@@H]2CC[C@@H](Cc3ccc(-c4ccccc4)cc3)O2)C(=O)NC1c1ccc(Cl)cc1 (stereo partly specified)	?	21µM*	i	-1%	?	-2%
C=Cc1c(C)c2cc3nc(cc4[nH]c(cc5nc(cc1[nH]2)C(C)=C5CCC(=O)OC)c(CCC(=O)O)c4C)[C@@]1(C)C3=CC=C(C(=O)OC)[C@H]1C(=O)OC	.	1%	.	.	-2%	.
COc1cc(C2c3cc4c(cc3C(O)C3COCC23)OCO4)cc(OC)c1OC (stereo unspecified)	5.2µM*	?	?	26µM*	?	?
CC(=O)N1CCc2c(sc3c2c(=O)n(Cc2ccccc2)c(=O)n3Cc2ccc(Cl)cc2)C1	?	29µM*	i	.	?	.
Cn1cc(CNC(=O)c2cc(COc3ccc4c(c3)CCCC4)on2)cn1	.	15µM*	.	2%	?	0%
COc1ccc(C(=O)CCC(=O)N2CCN(c3ccccc3)CC2)cc1	i	?	i	2%	16µM*	10%
Cc1ccc(C(=O)NCc2ccc3c(c2)CCN3C(=O)c2ccc(C)cc2)cc1	.	18µM*	.	.	21µM*	.
Cc1nc2ccccn2c1-c1csc(Nc2cccc(C(=O)O)c2)n1	i	-8%	i	-17%	2%	-12%
COc1cc(NC(=O)/C=C/c2ccccc2)c(C(=O)O)cc1OC	i	?	i	-4%	?	5%
Cc1nc(NS(=O)(=O)c2ccc(Cl)s2)c2c3c(sc2n1)CCCC3	?	?	12µM*	?	?	?
COc1cccc(N2CC(NC(=O)c3ccc(S(=O)(=O)N4CCCC4)cc3)CC2=O)c1 (stereo unspecified)	.	-28%	.	.	-13%	.
CCc1nc2c(OCc3c(C)noc3C)cccn2c1N(C=O)Cc1ccccc1	i	21µM*	i	23%	?	8%
O=C(OCc1ccc(Br)cc1)c1cccnc1	i	-6%	i	2%	?	2%
CCn1c(N)c(C(=O)Nc2ccccc2C(=O)OC)sc1=S	i	16µM*	i	-5%	?	1%
CC(C)c1ccc(/C=C2\SC(N3CCCC3)=NC2=O)cc1	i	23µM*	i	-17%	?	-13%
O=C(NCc1ccc(F)cc1)C(=O)NCC(c1cccs1)S(=O)(=O)c1cccs1 (stereo unspecified)	i	?	i	.	?	.
Cc1cc(C)cc(NC(=O)c2ccc(NC(=O)c3ccco3)cc2)c1	i	?	?	1%	21µM*	-17%
O=C(NCc1cccc(C(F)(F)F)c1)c1ccc2sc([C@@H]3O[C@H](CO)[C@@H](O)[C@H]3O)nc2c1	i	?	i	2%	?	27%
CC(C)(C)C(=O)Nc1ccccc1C(=O)NCCC(=O)Nc1ccccc1	i	-21%	i	23%	-21%	6%
Cc1ccc(C)c(N(C)C(=O)c2cc3c(s2)-c2ccccc2OC3)c1	i	.	?	.	.	.
CCOc1ccc(CC(=O)NCc2ccc3c(c2)CCN3C(C)=O)cc1OCC	.	-3%	.	.	5%	.
SMILES	KB-3-1 cytotox	TDP1 cell noCPT	KB-V1 MDR tox	HT1080NT lethal	TDP1 cell CPT	HT1080 IDH1KD tx
CCN1CCN(Cc2ccc(NC(=O)c3cc(NC(=O)c4cncc(-c5ccc(C#N)cc5)c4)cc(OC)c3)cc2C(F)(F)F)CC1	?	2.6µM*	i	?	2.3µM*	?
CCCn1nc(C(=O)Nc2nc(-c3ccccn3)cs2)c2ccccc2c1=O	?	2.3µM*	i	?	7.3µM*	?
O=C(Nc1ccccn1)c1cc2ccccc2o1	?	?	?	?	10µM*	?
COc1ccc(NC(=O)c2cccc3ccccc23)cc1OC	i	-8%	i	0%	-13%	14%
CN(CC(=O)Nc1ccc(Cl)c(C(F)(F)F)c1)C(=O)c1ccc2c(c1)NC(=O)CS2	i	23µM*	i	-24%	?	-30%
CCN1CCN(c2ccc(S(=O)(=O)N3CCCCC3)cc2NC(=O)/C=C/c2cc(OC)ccc2OC)CC1	i	?	?	-27%	16µM*	-22%
COc1ccc(NC(=O)c2cc(C3CCCCN3C(=O)C3CC3)on2)c(C)c1 (stereo unspecified)	i	-24%	i	4%	?	24%
CCOC(=O)N1CC=C2C(C#N)=C(N)C(C#N)(C#N)[C@H](c3ccc(OCC)c(OCC)c3)[C@H]2C1	i	-28%	8.2µM*	-4%	?	?
COc1cccc(N2C(=O)C(CC(=O)Nc3ccc(F)cc3)N(C3CCCCC3)C2=O)c1 (stereo unspecified)	i	-15%	?	-6%	-5%	3%[9.24 µM]
COc1cccc(/C=N/NC(=O)CNC(=O)COc2ccccc2)c1O	i	7.3µM*	i	?	6.5µM*	?
COc1cccc(Cn2nnc(C(=O)Nc3ccc(C)cc3)c2N)c1	i	-14%	i	3%	-14%	2%
CCC(=O)c1ccc(N2CCN(S(=O)(=O)c3ccccc3)CC2)c(F)c1	i	?	i	-1%	-24%	14%
CCN(Cc1ccccc1)C(=O)COC(=O)c1c(C)nsc1NC	i	21µM*	i	-7%	15µM*	-1%
